Data as given in PubChem BioAssay (Tox21).
Values joined by “and” are separate entries in the source; they are usually repeats but may differ in a detail not shown here. Equal values may be shown once. Results filed as inconclusive are left out. A number with no mark means an inactive call. Active and inactive are the calls of the source. Calls come from the whole dose curve; as a rule, active = well fitted activation curve with a large enough effect in the repeat runs; inconclusive = weak or mixed curves; inactive = flat fitted curve, though single readings scatter.

Test: A CellTox Green Cytotoxicity Assay to monitor cytotoxicity in HEK293 cells - 32 hour (AID 1224881); note: nearly all actives have a fitted effect of over 40% in size
Conditions: CellTox Green fluorescence; series mostly up to 76.8 µM; cytotoxicity increase: at the top concentration
Text: National Center for Advancing Translational Sciences [NCATS]
NIH Chemical Genomics Center [NCGC]
U.S. Environmental Protection Agency [EPA]
National Institutes of Environmental Health Sciences [NIEHS]
National Toxicology Program [NTP]
Cell-based models are critical for drug discovery. Determining the natural cytotoxic effects resulting from test compounds is an essential research activity. A CellTox Green Cytotoxicity Assay to monitor cytotoxicity in real time of continues cell culture during 40 hours of the compound treatment was used to screen Tox21 10K library compounds in Hek293 cells. CellTox Green Cytotoxicity Assay is a nonlytic, homogeneous, biofluorescent method to measure cytotoxicity in cell culture after experimental manipulation. The assay system uses a proprietary asymmetric cyanine dye that is excluded from viable cells but preferentially stains the dead cell's DNA. […] Viable cells produce no appreciable increases in fluorescence. Therefore, the fluorescence signal produced by the binding interaction with dead cell DNA is proportional to cytotoxicity.
The mixture of Hek293 cell suspension and reagents were dispensed at 600cells/6 ul/well in 1536-well tissue culture treated black solid bottom plates using a Multidrop dispenser. After the assay plates were incubated at a 37 C/5% CO2 incubator for 5 hours, 23 nL of compounds dissolved in DMSO, positive and negative controls was transferred to the assay plate by a pintool work station. The plates were incubated at 37 C for 40 hours. The fluorescence intensity were measured at 0h, 8h, 16h, 24h, 32h and 40h time points using ViewLux plate reader during compound treatment.
% is set by controls: 0 for no effect and ±100 for the full control effect; potency is the fitted concentration of half-maximal effect.

| Structure (SMILES) | cytotoxicity increase | Potency |
| --- | --- | --- |
| C/C=C/c1ccc(OC)c(OC)c1 | -10.3% | – |
| CC(C)(C)c1cc(CCC(=O)NCCCCCCNC(=O)CCc2cc(C(C)(C)C)c(O)c(C(C)(C)C)c2)cc(C(C)(C)C)c1O | -0.383% | – |
| Cn1cnc2ncnc(N)c21 | -16.2% [at 35.3 µM] | – |
| CCc1cccc(CC)c1N(COC)C(=O)CS(=O)(=O)O | -10% | – |
| NC(=O)c1ccccc1N | -0.463% | – |
| CC1=CCC(=O)O1 | -10% | – |
| CCCCCCCOC(=O)c1ccc(O)cc1 | 28.9% | – |
| CCCCC(CC)COC(=O)c1ccc(O)cc1 (stereo not given) | – | 43.5 µM (active) and 21.9 µM (active) |
| CCCCN(C)C | 10.7% | – |
| Cc1cccc(C)c1NC(=O)CN1CCN(CCCC(c2ccc(F)cc2)c2ccc(F)cc2)CC1 | – | 19 µM (active) |
| CCN1CCN(c2cc(-c3ccc(F)cc3)c3c(n2)CCCCCC3)CC1 | 10% [at 15.8 µM] | – |
| CC1=CP(=O)(c2ccccc2)CC1 (stereo not given) | -24.4% | – |
| [O]=[Zr] | -9.7% | – |
| CC(C)=C1CC[C@@H](C)CC1=O | -1.79% | – |
| O=C[C@H](O)[C@H](O)[C@H](O)CO | 1.56% | – |
| C#CC(O)CCC (stereo not given) | -2.14% | – |
| CC(COC(=O)c1ccccc1)OC(=O)c1ccccc1 (stereo not given) | 2.38% | – |
| Cc1oc(-c2ccccc2)nc1CCOc1ccc(C[C@H](Nc2ccccc2C(=O)c2ccccc2)C(=O)O)cc1 | 10.6% | – |
| CC(C)=CCCC(C)CCOC(=O)C(C)C (stereo not given) | -16.1% | – |
| O=C1NCN(c2ccccc2)C12CCN(CCCC(c1ccc(F)cc1)c1ccc(F)cc1)CC2 | – | 23.9 µM (active) |

| Structure (SMILES) | cytotoxicity increase | Potency |
| --- | --- | --- |
| c1cc[nH]c1 | 14.7% | – |
| CCOC(OCC)C(=O)c1ccccc1 | 1.84% | – |
| COc1cccc(CCc2ccccc2OCC(CN(C)C)OC(=O)CCC(=O)O)c1 (stereo not given) | 13.4% [at 35.3 µM] | – |
| CO[Si](CCC1CCC2OC2C1)(OC)OC (stereo not given) | -12.6% | – |
| OCCCS | -6.82% | – |
| CC(=O)Nc1ccc(O)cc1 | – | inactive |
| CCC(C)c1ccccc1 (stereo not given) | -6.92% | – |
| S=P(N1CC1)(N1CC1)N1CC1 | -1.98% | – |
| CCCCCCCC(C)=O | -9.82% | – |
| CC1CCCNC1 (stereo not given) | -8% | – |
| Cc1cccc(Br)c1 | 3.32% | – |
| CCCCCCCCCCCCCCNCCO | – | 19 µM (active) |
| CO[Si](CCCNCCNCCN)(OC)OC | 4.24% | – |
| CCCOc1sc(C(=O)N2CCC(c3cc(CN)ccc3F)CC2)c(C)c1Br | – | 31.8 µM (active) |
| COc1cc(C(=O)NS(=O)(=O)c2ccccc2C)ccc1Cc1cn(C)c2ccc(NC(=O)OC3CCCC3)cc12 | -1.86% [at 35.3 µM] | – |
| Cc1cc(C)c(C=O)c(C)c1 | -2.19% | – |
| OCCCc1cccnc1 | -2.8% | – |
| CCc1c(C(=O)O)c(=O)cnn1-c1ccc(Cl)cc1 | -6.25% | – |
| COC(=O)NCCC[Si](OC)(OC)OC | 0.0254% | – |
| CC(C)(C)CC(C)(C)c1ccccc1O | – | 43.9 µM (active) |
